Experimental data from PubChem BioAssay (NCATS).
Inconclusive results are not listed. Calls of active or inactive are those of the source. Unless noted, calls come from the whole dose curve; as a rule, active = well fitted curve in either direction with a large enough effect (not every such curve was filed as active); inconclusive = small, poorly fitted or top-dose-only effect, or another doubt; inactive = flat fitted curve, though single readings scatter.

Assays:
[1] = biological target: Lysosomal acid glucosylceramidase (Homo sapiens) (UniProt P04062); experiment: Glucocerebrosidase-p2 (AID 348; in the data active = potency below about 10 µM; note: potency is the fitted concentration of half-maximal effect); conditions: purified GBA, blue fluorogenic substrate, 40 min
Sequence of Lysosomal acid glucosylceramidase (Homo sapiens) (P04062 whole entry, looked up): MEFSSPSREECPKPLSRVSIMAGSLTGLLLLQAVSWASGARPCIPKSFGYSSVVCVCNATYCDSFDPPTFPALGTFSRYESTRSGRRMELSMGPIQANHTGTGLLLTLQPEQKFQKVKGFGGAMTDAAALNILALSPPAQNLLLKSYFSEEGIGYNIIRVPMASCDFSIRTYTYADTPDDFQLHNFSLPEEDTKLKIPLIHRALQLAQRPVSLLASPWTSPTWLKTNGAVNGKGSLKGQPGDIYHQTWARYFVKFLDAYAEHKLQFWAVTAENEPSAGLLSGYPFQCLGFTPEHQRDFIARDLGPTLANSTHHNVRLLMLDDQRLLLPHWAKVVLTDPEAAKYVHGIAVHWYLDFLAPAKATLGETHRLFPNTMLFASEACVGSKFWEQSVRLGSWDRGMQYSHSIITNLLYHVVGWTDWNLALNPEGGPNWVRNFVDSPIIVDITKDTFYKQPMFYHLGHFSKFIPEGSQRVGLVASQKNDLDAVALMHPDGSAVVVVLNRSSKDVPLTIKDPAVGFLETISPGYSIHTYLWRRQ
Summary of the method: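 Compounds titrated from 0.6 nM upwards against 0.2 nM enzyme in pH 5.9 citric acid/KH2PO4, taurocholate, tween-20; blue fluorogenic substrate 80 uM, 40 min room temperature, stopped and read Ex 365/Em 440 for AC50.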

[2] = AP1 Signaling Pathway (AID 357); conditions: ME-180 AP-1-bla reporter, EGF-induced, beta-lactamase ratio, 5 h; at 7.69 µM (top of the series) unless noted;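 note: ME-180 reporter cells stimulated with EGF at its EC50 level; % is set by controls: 0 for no effect and ±100 for the full control effect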
Summary of the method: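 Modulation of EGF-driven AP-1 transcription was assessed with a beta-lactamase reporter in ME-180 cells. Compound and EC50 EGF were co-incubated 5 hours at 37 °C before 2.5-hour CCF4 loading at room temperature and dual-emission reading.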

[3] = biological target: Cytochrome P450 1A2 (Homo sapiens) (UniProt P05177); experiment: p450-cyp1a2 (AID 410; calls by dose curve; note: potency is the fitted concentration of half-maximal effect;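 for activity change, negative = inhibition: -100% = full effect of reference inhibitor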); conditions: recombinant CYP1A2, luciferin-ME demethylation, luminescence; series mostly up to 57 µM
Sequence of Cytochrome P450 1A2 (Homo sapiens) (P05177 whole entry, looked up): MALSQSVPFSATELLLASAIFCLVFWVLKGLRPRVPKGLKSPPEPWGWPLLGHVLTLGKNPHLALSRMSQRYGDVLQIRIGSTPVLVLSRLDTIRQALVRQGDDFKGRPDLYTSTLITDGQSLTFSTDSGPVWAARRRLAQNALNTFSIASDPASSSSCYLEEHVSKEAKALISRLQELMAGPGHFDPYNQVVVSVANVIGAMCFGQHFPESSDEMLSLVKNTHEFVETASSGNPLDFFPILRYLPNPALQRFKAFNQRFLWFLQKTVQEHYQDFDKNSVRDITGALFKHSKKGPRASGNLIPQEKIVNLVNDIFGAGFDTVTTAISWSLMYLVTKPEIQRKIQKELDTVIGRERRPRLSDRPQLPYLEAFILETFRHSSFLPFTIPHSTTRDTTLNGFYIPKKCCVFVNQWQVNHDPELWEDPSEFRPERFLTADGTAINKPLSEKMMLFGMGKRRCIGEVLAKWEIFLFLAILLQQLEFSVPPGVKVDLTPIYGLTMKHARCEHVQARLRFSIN
Summary of the method: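 20nM CYP1A2 with 100uM Luciferin-ME (at Km) in 100mM KPO4; compound preincubated 10 min, NADPH regeneration added, 60 min at room temperature. Luciferin quantified by luminescence after detection reagent; normalized to 57 uM furafylline.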

[4] = NFAT Signaling Pathway (AID 444); conditions: Jurkat NFAT-bla M1, carbachol, beta-lactamase ratio, 5 h; at 7.69 µM (top of the series) unless noted;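 note: carbachol stimulus at about its EC50 of 1 µM final; % is set by controls: 0 for no effect and ±100 for the full control effect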
Summary of the method: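 Jurkat cells with NFAT-driven β-lactamase reporter and co-expressed M1 receptor, stimulated with carbachol (final 1 uM, ~EC50), compound titration, 5 h at 37 °C. CCF4 loaded 1 h at RT; 460/530 nm ratio gave %activity and AC50.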

[5] = Stat Signaling Pathway (AID 446); conditions: ME-180 SIE beta-lactamase reporter, IL-6 stimulated, 5 h; at 7.69 µM (top of the series) unless noted;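 note: ME-180 cervical cancer cells given 40 pM IL-6 alongside compound; SIE-controlled beta-lactamase reporter measured as 460/530 nm FRET emission ratio; % is set by controls: 0 for no effect and ±100 for the full control effect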
Summary of the method: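 ME-180 cells carrying a SIE-driven beta-lactamase reporter are stimulated with 40 pM IL-6 for 5 h at 37C in the presence of compound. The 460/530 nm FRET substrate ratio is read after 2.5 h at RT. Data are normalised to 300 pM IL-6 and to 125 nM JAK inhibitor controls.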

[6] = biological target: Glucocorticoid receptor (Homo sapiens) (UniProt P04150); experiment: GR-GFP Redistribution (AID 450;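 active = compounds whose dose series gives a full or clear partial fitted curve of increased nuclear translocation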; note: potency is the fitted concentration of half-maximal effect); conditions: U2OS GR-GFP nuclear translocation, laser cytometry, 2 h
Sequence of Glucocorticoid receptor (Homo sapiens) (P04150 whole entry, looked up, the tested form may be a part): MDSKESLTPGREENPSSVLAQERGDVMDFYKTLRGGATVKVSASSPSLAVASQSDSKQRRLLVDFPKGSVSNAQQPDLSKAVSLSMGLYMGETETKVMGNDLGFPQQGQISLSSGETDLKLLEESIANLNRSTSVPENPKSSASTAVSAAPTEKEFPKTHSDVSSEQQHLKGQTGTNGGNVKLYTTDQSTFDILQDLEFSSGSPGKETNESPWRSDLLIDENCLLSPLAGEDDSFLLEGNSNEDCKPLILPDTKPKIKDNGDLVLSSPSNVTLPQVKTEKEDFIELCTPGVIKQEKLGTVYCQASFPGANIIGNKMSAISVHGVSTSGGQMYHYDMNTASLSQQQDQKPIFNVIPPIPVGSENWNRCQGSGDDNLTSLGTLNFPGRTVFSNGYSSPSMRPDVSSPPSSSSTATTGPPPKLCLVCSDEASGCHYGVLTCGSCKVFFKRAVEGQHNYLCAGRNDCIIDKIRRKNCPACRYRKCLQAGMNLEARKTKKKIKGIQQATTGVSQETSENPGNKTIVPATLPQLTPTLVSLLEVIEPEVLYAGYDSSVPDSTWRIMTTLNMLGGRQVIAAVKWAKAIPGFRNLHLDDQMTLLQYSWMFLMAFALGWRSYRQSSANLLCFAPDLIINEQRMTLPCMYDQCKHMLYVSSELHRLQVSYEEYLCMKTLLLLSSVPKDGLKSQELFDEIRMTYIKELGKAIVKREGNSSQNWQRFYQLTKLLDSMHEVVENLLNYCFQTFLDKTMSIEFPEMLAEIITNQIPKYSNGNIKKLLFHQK

[7] = biological target: Glucocorticoid receptor (Homo sapiens) (UniProt P04150); experiment: GR-EFC Redistribution (AID 451; calls by dose curve; note: potency is the fitted concentration of half-maximal effect); conditions: CHO-K1 GR-EFC translocation, beta-gal luminescence, 2 h
Summary of the method: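 CHO-K1 cells expressing nuclear EA and GR-ED fragments of b-gal; compounds titrated up to 46 uM final, 2 h at 37 C. GR nuclear translocation read as complemented b-gal luminescence after 1 h RT detection.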

[8] = biological target: Mitogen-activated protein kinase 10 (Mus musculus) (UniProt Q61831); experiment: JNK3 AlphaScreen Assay (AID 530); conditions: JNK3 lysate, c-Jun phosphorylation; series mostly up to 57.1 µM;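 note: kinase came from lysate of stimulated human HepG2 cells; signal reports phosphorylation of biotinylated GST-cJun 1-79 at Ser73 with 10 µM ATP; % is set by controls: 0 for no effect and ±100 for the full control effect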
Summary of the method: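 Pre-activated (IL-1β/TNFα) JNK3 in HepG2 lysates phosphorylates biotin-GST-cJun(1-79), 10 uM ATP; anti-phospho-cJun(Ser73) AlphaScreen read at room temperature, pH 7.6 Tris buffer. Compounds pre-incubated 15 min as titrations.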

[9] = biological target: 3',5'-cyclic-AMP phosphodiesterase 4B (Homo sapiens) (UniProt Q07343); experiment: qHTS Assay for Inhibitors of PDE-IV (AID 607; active = well fitted activation curve with a large enough effect in the main read-out, with a control signal flat, not every such curve was filed as active; note: % of control where 0% means no effect); conditions: HEK293 ACTOne CNG channel cells, membrane potential fluorescence; series mostly up to 22.9 µM
Sequence of 3',5'-cyclic-AMP phosphodiesterase 4B (Homo sapiens) (Q07343 whole entry, looked up): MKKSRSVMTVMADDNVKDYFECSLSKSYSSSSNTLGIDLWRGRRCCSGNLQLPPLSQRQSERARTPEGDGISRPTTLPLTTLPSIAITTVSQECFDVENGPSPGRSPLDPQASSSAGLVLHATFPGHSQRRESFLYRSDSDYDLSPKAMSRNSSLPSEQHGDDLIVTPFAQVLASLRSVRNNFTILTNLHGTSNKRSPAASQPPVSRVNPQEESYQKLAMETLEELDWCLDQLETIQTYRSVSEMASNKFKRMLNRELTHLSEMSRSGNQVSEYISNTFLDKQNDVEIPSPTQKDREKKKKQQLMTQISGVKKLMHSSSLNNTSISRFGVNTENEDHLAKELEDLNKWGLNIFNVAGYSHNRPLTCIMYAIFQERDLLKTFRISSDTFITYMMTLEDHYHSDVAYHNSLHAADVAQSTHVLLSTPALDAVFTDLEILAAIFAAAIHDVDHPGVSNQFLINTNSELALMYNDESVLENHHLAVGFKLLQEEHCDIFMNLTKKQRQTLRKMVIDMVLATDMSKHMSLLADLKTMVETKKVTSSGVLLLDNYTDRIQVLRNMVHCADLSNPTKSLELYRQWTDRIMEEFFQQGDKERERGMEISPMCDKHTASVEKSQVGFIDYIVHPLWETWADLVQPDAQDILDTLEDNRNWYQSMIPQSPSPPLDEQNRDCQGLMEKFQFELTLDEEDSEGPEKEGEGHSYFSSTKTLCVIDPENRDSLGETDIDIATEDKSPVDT
Summary of the method: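 HEK293 ACTOne cells with CNG channel (1000/well), endogenous PDE4; membrane potential dye, compounds up to 22.9 uM final. Fluorescence Ex 535/Em 590; RO 20-1724 (100 uM final) as reference.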

[10] = biological target: Cytochrome P450 3A4 (Homo sapiens) (UniProt P08684); experiment: qHTS Assay for Activators of Cytochrome P450 3A4 (AID 885; active = well fitted curve in the direction sought with a large enough effect; an effect the other way counts as inactive or inconclusive; note: nearly all actives have a fitted effect of over 65% in size); conditions: recombinant CYP3A4, Luciferin-PPXE luminescence, 60 min; series mostly up to 57.1 µM
Sequence of Cytochrome P450 3A4 (Homo sapiens) (P08684 whole entry, looked up): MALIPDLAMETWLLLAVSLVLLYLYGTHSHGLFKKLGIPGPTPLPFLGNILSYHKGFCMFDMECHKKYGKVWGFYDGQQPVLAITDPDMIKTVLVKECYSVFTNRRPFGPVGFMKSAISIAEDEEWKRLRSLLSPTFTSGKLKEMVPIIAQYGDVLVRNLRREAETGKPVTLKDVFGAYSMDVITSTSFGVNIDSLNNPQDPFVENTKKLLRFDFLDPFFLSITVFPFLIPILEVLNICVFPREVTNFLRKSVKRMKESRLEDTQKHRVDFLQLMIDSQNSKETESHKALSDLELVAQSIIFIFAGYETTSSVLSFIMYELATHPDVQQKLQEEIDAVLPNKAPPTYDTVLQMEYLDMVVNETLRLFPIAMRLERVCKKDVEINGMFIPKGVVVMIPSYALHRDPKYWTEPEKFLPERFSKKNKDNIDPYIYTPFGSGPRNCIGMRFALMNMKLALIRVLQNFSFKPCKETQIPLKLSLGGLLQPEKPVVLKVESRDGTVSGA
Summary of the method: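 Human CYP3A4 (20 nM) with Luciferin-PPXE at 25 uM (its KM) in 200 mM KPO4; 10 min compound preincubation, then NADPH regeneration and 60 min reaction at RT. Luciferin read by luminescence; normalized to 57 uM ketoconazole full inhibition.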

[11] = Confirmation and Secondary Assay for Modulators of Hemoglobin Beta Chain Splicing at IVS2 654 locus (AID 910; active = well fitted curve in the direction sought with a large enough effect; an effect the other way counts as inactive or inconclusive;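 note: HeLa cells stably carrying EGFP split by mutant beta-globin IVS2-654 intron; % of control where 0% means no effect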); conditions: HeLa EGFP-654 splicing reporter, GFP fluorescence, 48 h; series mostly up to 38.3 µM
Summary of the method: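 HeLa cells stably expressing EGFP interrupted by β-globin IVS2-654 intron, seeded overnight in Opti-MEM/2% FCS, then treated 2 days at 37 °C. Restored splicing read as total peak GFP intensity per well by laser scanning cytometry (488 nm excitation, 500–520 nm emission); 500 nM antisense PNA as control.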

[12] = Confirmation and Secondary Assay for Modulators of Hemoglobin Beta Chain Splicing at IVS2 705 locus (AID 930; active = well fitted curve in the direction sought with a large enough effect; an effect the other way counts as inactive or inconclusive;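 note: HeLa cells stably expressing the EGFP-705 splicing reporter; GFP fluorescence per well restored by corrected splicing of the IVS2-705 intron in EGFP; % of control where 0% means no effect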); conditions: HeLa EGFP-705 splicing reporter, GFP fluorescence, 48 h; series mostly up to 38.3 µM
Summary of the method: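 Secondary splice-site specificity test uses HeLa expressing CMV-driven EGFP interrupted by IVS2-705; cells were treated 2 days at 37C with 500 nM antisense PNA as positive control.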

[13] = qHTS Assay for Lipid Storage Modulators (AID 1519; calls by dose curve); conditions: Drosophila S3 cells, BODIPY lipid droplet/cell ratio, laser cytometry, cells loaded with oleic acid; for activity change, negative = inhibition: at 57.5 µM (top of the series)
Summary of the method: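 Cells seeded at 5,000 per well were treated with compounds over a concentration series and loaded with oleic acid (400 uM, as added). Lipid droplet fluorescence (488 nm excitation, 500-530 nm channel) was read by laser-scanning cytometry and normalized to 20 uM Triacsin C.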

[14] = qHTS profiling for inhibitors of Plasmodium falciparum (3D7) proliferation (AID 743322);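 note: infected erythrocytes exposed to compound for 72 h before lysis; 100% = DMSO vehicle wells and 0% = 0.29 µM artemisinin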; conditions: P. falciparum 3D7 proliferation; at 28.7 µM (top of the series)
Summary of the method: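 Erythrocytes infected with P. falciparum (0.3% parasitemia, 2.5% hematocrit) incubated with compounds 72 h at 37 C, 5% CO2. Lysis with saponin/Triton buffer containing SYBR Green I, overnight at room temperature in the dark; DNA fluorescence (485/535 nm) normalised to 0.29 uM artemisinin and DMSO.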

[15] = qHTS profiling for inhibitors of Plasmodium falciparum (DD2) proliferation (AID 743323; call rule not given here); conditions: lower = more inhibition; at 28.7 µM (top of the series)
Summary of the method: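 P. falciparum Dd2-infected erythrocytes (0.3% parasitemia, 2.5% hematocrit) exposed 72 h at 37 C, 5% CO2. Lysis with SYBR Green, overnight at room temperature, fluorescence 485/535 nm; normalized to 0.29 uM artemisinin and DMSO.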

[16] = qHTS profiling for inhibitors of Plasmodium falciparum (HB3) proliferation (AID 743324; active = well fitted curve in the direction sought with a large enough effect; an effect the other way counts as inactive or inconclusive;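 note: 100% = DMSO vehicle wells and 0% = artemisinin-treated control wells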); conditions: Plasmodium falciparum HB3 blood-stage proliferation; at 28.7 µM (top of the series)
Summary of the method: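 P. falciparum HB3 grown in erythrocytes (0.3% parasitemia, 2.5% hematocrit final) with compound for 72 h at 37 C, 5% CO2. Parasite DNA detected by SYBR Green after saponin/triton lysis overnight; normalized to 0.29 uM artemisinin and DMSO.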

[17] = measured here: cell count channel max response
[18] = measured here: lipid channel max response

Row | SMILES | Potency [1] | activity change, negative = inhibition [2] | Potency [3] | activity change, negative = inhibition [4] | activity, negative = inhibition [5] | Potency [6] | Potency [7] | outcome [8] | Potency [9] | Potency [10] | outcome [11] | outcome [12] | activity change, negative = inhibition [13] | max response [13, 17] | max response [13, 18] | remaining parasite growth % (stronger effect = lower value) [14] | activity, percent of control [15] | remaining proliferation (% of control), lower = more inhibition [16]
1 | N#Cc1ccccc1-c1ccc2ncnc(N3CCNCC3)c2c1 | > 11.4 µM (inactive) | 6.5% (inactive) | 3.98 µM (active) | 17.9% (inactive) | 2.26% (inactive) | > 46 µM (inactive) | > 46 µM (inactive) | inactive | inactive | inactive | inactive | inactive | 7.44% (inactive) | 18.9% | 26.9% |  |  | 
2 | CC(=O)N1CCC[C@@]2(CCN(Cc3cc(C(F)(F)F)cc(C(F)(F)F)c3)C2)C1 | > 11.4 µM (inactive) | -5.47% (inactive) |  | 20.4% (inactive) | -6.41% (inactive) |  | > 46 µM (inactive) |  | inactive |  |  |  | 5.56% (inactive) | 8.88% | 18.9% |  |  | 
3 | COC(=O)[C@H](Cc1ccc(O[S+](=O)([O-])c2cccc3cnccc23)cc1)N(C)[S+](=O)([O-])c1ccc2cnccc2c1 |  |  |  |  |  |  |  |  |  |  |  |  |  |  |  | -0.184% | 3.76% | 0.837%
4 | CC(C)NC(=O)N1CC[C@@]2(CCCN(S(C)(=O)=O)C2)C1 | > 11.4 µM (inactive) | -5.61% (inactive) | inactive | 0.961% (inactive) | -2.56% (inactive) |  | > 46 µM (inactive) | inactive |  |  |  |  | 0.109% (inactive) | 4.25% | 3.89% |  |  | 
5 | CS(=O)(=O)N1CCC[C@@]2(CCN(Cc3nccs3)C2)C1 | > 11.4 µM (inactive) | -5.88% (inactive) | inactive | 5.31% (inactive) | 4.77% (inactive) |  | > 46 µM (inactive) | inactive | inactive | inactive |  |  | 7.12% (inactive) | 9.38% | 20.5% |  |  | 
